In the supplement of paper PMC13380429:
A number with no mark means an inactive call.

Tested on: Vero E6 infected with SARS-CoV-2
Assay: inhibition of SARS-CoV-2 cytopathic effect; higher = more antiviral protection, active = above 15
Details: 48 h

| Compound | inhibition of SARS-CoV-2 cytopathic effect (1 nM) | inhibition of SARS-CoV-2 cytopathic effect (8.33 nM) | inhibition of SARS-CoV-2 cytopathic effect (100 nM) | inhibition of SARS-CoV-2 cytopathic effect (833.33 nM) | inhibition of SARS-CoV-2 cytopathic effect (10000 nM) |
| --- | --- | --- | --- | --- | --- |
| CN/C(=N\c1ccc(C2=NNC(=O)CC2C)cc1)NC#N (stereo not given) [siguazodan] | 1.52% | 1.14% | -0.26% | 1.67% | -1.34% |
| Cc1ccc(S(=O)(=O)NC2c3ccccc3Oc3ccccc32)cc1 | -5.59% | -2.13% | -2.17% | -6.38% | -2.38% |
| BrC1C(Br)C(Br)C(Br)C(Br)C1Br (stereo not given) [1,2,3,4,5,6-hexabromocyclohexane] | -2.03% | -1.15% | -1.07% | -1.96% | 9.07% |
| O=C1C(=Cc2cccnc2)C(=O)c2ccccc21 | 1.43% | 1% | 3.58% | 5.97% | 5.97% |
| CN(C)C/C=C(/c1ccc(Br)cc1)c1cccnc1 [zimelidine] | 0.58% | 1.8% | 0.96% | -1% | -1.69% |
| Oc1ccc2ccccc2c1 [beta-naphthol] | -0.51% | -1.33% | 2.24% | 5.34% | 2.59% |
| COc1ccc(C(=O)CC2(O)C(=O)Nc3c(Cl)ccc(Cl)c32)cc1 (stereo not given) | 2.13% | 3.01% | -1.11% | 1.43% | -1.83% |
| O=c1oc2c(O)c(O)cc3c(=O)oc4c(O)c(O)cc1c4c23 [ellagic-acid] | 0.02% | 0.42% | 4.12% | 1.76% | -1.74% |
| COc1cc(OC2CCN(C)CC2)ccc1Nc1ncc2c(n1)n(C1CCCC1)c(=O)n2C | 1.63% | 2.01% | -2.6% | 0.1% | 11.1% |
| CNc1nc(C)nc(N[C@H]2CCC[C@@H](C(=O)NCc3ccc(C#N)cc3C(F)(F)F)C2)n1 | 1.51% | -1.43% | -0.92% | -0.12% | -2.39% |
| COc1ccc(CN(CCN(C)C)c2ncccn2)cc1 [thonzylamine] | 0.64% | 0.52% | 0.24% | 3.55% | -0.17% |
| CCc1cc(Cl)c(OC)c(C(=O)NC[C@@H]2CCCN2CC)c1O [eticlopride] | -0.43% | -0.67% | 1.17% | 0.92% | 3.78% |
| CCCn1c(=O)c2[nH]c(-c3cnn(Cc4cccc(C(F)(F)F)c4)c3)nc2n(CC)c1=O | 1.43% | 1.19% | 2.16% | -0.96% | 0.11% |
| NCCC[C@H](N)C(=O)O [ornithine] | -1.52% | -1.05% | -1.8% | -2.37% | 2.35% |
| O[C@@H]1[C@H](O)[C@@H](CCl)O[C@H]1n1cnc2c(NC3CC4CCC3C4)ncnc21 (mixture of isomers) [5'-chloro-5'-deoxy-ENBA-(+/-)] | -4.47% | -2.02% | 0.3% | 3.77% | -3.73% |
| NC(=O)[C@@H](CCC(F)(F)F)N(Cc1ccc(-c2ncon2)cc1F)S(=O)(=O)c1ccc(Cl)cc1 [avagacestat] | 0.74% | -2.98% | -5.03% | -4.21% | -6.12% |
| Cc1ccc([N+](=O)[O-])cc1S(=O)(=O)N(C)/N=C/c1cnc2ccc(Br)cn12 | 0.29% | -0.13% | -5.92% | -16.5% | -5.86% |
| NC(=O)c1cnc(N[C@@H]2CCCC[C@@H]2N)nc1Nc1cccc(-n2nccn2)c1 | -1.26% | -0.3% | 2.11% | -0.39% | 24.4% (active) |
| C=CCc1cc(OC)c(O)c(C(=O)NCCO)c1 [alibendol] | -1.08% | -1.21% | -0.53% | 1.71% | -2.2% |

| Compound | inhibition of SARS-CoV-2 cytopathic effect (1 nM) | inhibition of SARS-CoV-2 cytopathic effect (8.33 nM) | inhibition of SARS-CoV-2 cytopathic effect (100 nM) | inhibition of SARS-CoV-2 cytopathic effect (833.33 nM) | inhibition of SARS-CoV-2 cytopathic effect (10000 nM) |
| --- | --- | --- | --- | --- | --- |
| CCCC(C(=O)OCCN(CC)CC)(c1ccccc1)c1ccccc1 [proadifen] | -8.13% | -2.48% | -0.9% | -3.07% | -9.2% |
| CC(=O)N1CCC[C@H]1C(=O)N[C@@H](Cc1cnc[nH]1)C(=O)N[C@@H](CO)C(=O)N[C@@H](CS)C(=O)N[C@@H](CC(N)=O)C(N)=O | 1.06% | 0.67% | 2.55% | 2.87% | 3.86% |
| C[C@@H](O)[C@H](N)C(=O)N1CCC[C@H]1C(=O)N1CCC[C@H]1C(=O)N[C@H](C(N)=O)[C@@H](C)O [rapastinel] | -2.84% | -5.74% | 0.55% | -1.01% | -0.06% |
| CN1C(=O)C(F)=C[C@]2(C)[C@H]3CC[C@]4(C)[C@@H](C(=O)NCc5nc6cccnc6[nH]5)CC[C@H]4[C@@H]3CC[C@@H]12 | 0.34% | -0.43% | -0.05% | 2.35% | 1.08% |
| CCCCc1cc2ccccc2c(OCCN(C)C)n1 [dimethisoquin] | 0.87% | 1.84% | -0.28% | 0.5% | -2.53% |
| O=[N+]([O-])c1cc2nc(O)c(O)nc2cc1[N+](=O)[O-] | -4.28% | -0.96% | -0.81% | -1.99% | 0.49% |
| COc1cc2ncnc(Nc3ccc(Cl)cc3F)c2cc1OC | 1.92% | -0.75% | -1.55% | -5% | -11.2% |
| CC(C)(C)CC(C)(C)c1ccc(O)c(Cc2ccc(Cl)cc2Cl)c1 [clofoctol] | 3.11% | 0.06% | 2.41% | 3.05% | -0.97% |
| COc1ccc(C(=O)c2ccccc2O)c(O)c1 [dioxybenzone] | 1.95% | -0.38% | -1.57% | -0.76% | 2.94% |
| CNc1ncnc2c1ncn2[C@@H]1O[C@H](CO)[C@@H](O)[C@H]1O [N6-methyladenosine] | 1.25% | 1.97% | -1.29% | 0.63% | 2.03% |
| Cc1cc(=O)n(-c2ccccc2)[nH]1 [N-demethylantipyrine] | 6.19% | -3.23% | -4.99% | -2.77% | -2.87% |
| CC(C(=O)O)c1ccc(CC2CCCC2=O)cc1 (stereo not given) [loxoprofen] | 0.21% | 3.24% | 2.9% | 0.82% | 2.16% |
| CC(C)(C)NCC(O)COc1cccc2[nH]c(=O)[nH]c12 (stereo not given) | -0.75% | -0.25% | -0.12% | -0.11% | -0.04% |
| NC(=O)c1ncn([C@@H]2O[C@H](CO)[C@@H](O)[C@H]2O)n1 [ribavirin] | -5.15% | -3.9% | -6.04% | -0.66% | 4.23% |
| Cc1cc(N2CCCCC2)nc2ccccc12 | -1.33% | 3.15% | -0.88% | 0.63% | 4.47% |
| CCN1CCN(c2cc(-c3ccc(F)cc3)c3c(n2)CCCCCC3)CC1 [blonanserin] | 3.34% | 2.25% | -2.9% | -0.44% | -3.59% |
| CN1CC(=O)N=C1NC(=O)Nc1cccc(Cl)c1 [fenobam] | 0.79% | 2.12% | 0.63% | 1.08% | -0.64% |
| CCOP(=S)(OCC)Oc1ccc2c(C)c(Cl)c(=O)oc2c1 [coumophos] | -3.33% | 0.82% | 0.18% | -2.21% | -0.05% |
